Drawing on ChEMBL document CHEMBL1201862, “PubChem BioAssay data set” (2004), this text covers Potency for three molecules.

Out of some 150,000 compounds screened, about 6,500 (4.3%) were called active. Inconclusive results (about 12%) are left out. No cut-off for these calls is given here. Only a selection was taken, and actives are over-represented in it overall.

The target in this experiment is T1, 15-hydroxyprostaglandin dehydrogenase [NAD(+)] (Homo sapiens) (UniProt P15428).
T1 sequence (whole entry): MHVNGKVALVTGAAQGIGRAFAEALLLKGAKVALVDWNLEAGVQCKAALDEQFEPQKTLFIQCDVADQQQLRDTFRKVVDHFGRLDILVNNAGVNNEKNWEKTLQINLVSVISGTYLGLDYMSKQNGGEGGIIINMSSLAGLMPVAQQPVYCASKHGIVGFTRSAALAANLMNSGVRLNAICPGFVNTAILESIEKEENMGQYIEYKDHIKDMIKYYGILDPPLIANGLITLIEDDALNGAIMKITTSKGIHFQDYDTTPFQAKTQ
With `O=C(O)c1cc(/N=N\c2ccc(S(=O)(=O)Nc3ccccn3)cc2)ccc1O`, the Potency was 14.1 µM (active). On to `O=C(O)c1cc(/N=N/c2ccc(S(=O)(=O)Nc3ccccn3)cc2)ccc1O`, for which the Potency is 15.8 µM (active). Consider `O=C(/C=C\c1ccco1)Nc1nc(-c2ccccc2)cs1`, for which the Potency entry is “inactive”.
